Measured values: PubChem BioAssay AID1159580 (chemical genetic matrix, 2015)
Screen size: about 5,500 compounds; about 2,000 (36%) were called active. Another 18% or so got no clear call; they are omitted. No stated cut-off is given here; in the data, active means normalized growth mostly below about 0.91 (no sharp cut-off); inconclusive means no clear call, values can overlap the other calls; inactive means mostly above about 0.92. The list shows a part of the results.

Experiment: chemical genetic growth profiling, strain panel (AID 1159580);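 further: tested at 20 µM; growth read once vehicle control cultures reached saturation at 30 °C; 1 = growth at the plate median or of vehicle wells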
Settings: growth OD

Measured: normalized growth

OC(CCN1CCCCC1)(c1ccccc1)c1ccccc1
inactive: S. cerevisiae deletion strains, locus YJR075W, strain HOC1, stronger effect = lower value 1 | S. cerevisiae deletion strains, locus YKL009W, strain mrt4, stronger effect = lower value 1.03 | S. cerevisiae deletion strains, locus YKL068W, stronger effect = lower value 1.01 | S. cerevisiae deletion strains, locus YKL085W, strain MDH1 (second series), stronger effect = lower value 1.07 | S. cerevisiae deletion strains, locus YKL085W, strain MDH1, stronger effect = lower value 1.07 | S. cerevisiae deletion strains, locus YKL160W, strain elf1, stronger effect = lower value 1.03 | S. cerevisiae deletion strains, locus YKL190W, strain CNB1, stronger effect = lower value 1.01 | S. cerevisiae deletion strains, locus YKR001C, strain vps1, stronger effect = lower value 1.01 | S. cerevisiae deletion strains, locus YKR026C, strain gcn3, stronger effect = lower value 0.993 | S. cerevisiae deletion strains, locus YKR091W, strain srl3, stronger effect = lower value 0.993 | S. cerevisiae deletion strains, locus YLL001W, strain dnm1, stronger effect = lower value 1.01 | S. cerevisiae deletion strains, locus YLL026W, stronger effect = lower value 0.983 | S. cerevisiae deletion strains, locus YLL041C, strain sdh2, stronger effect = lower value 0.994 | S. cerevisiae deletion strains, locus YLR027C, strain aat2, stronger effect = lower value 1 | S. cerevisiae deletion strains, locus YLR039C, strain RIC1, stronger effect = lower value 1.08 | S. cerevisiae deletion strains, locus YLR058C, strain SHM2, stronger effect = lower value 1.01 | S. cerevisiae deletion strains, locus YLR102C, strain apc9, stronger effect = lower value 1.01 | S. cerevisiae deletion strains, locus YLR113W, strain HOG1, stronger effect = lower value 1.05 | S. cerevisiae deletion strains, locus YLR221C, strain rsa3, stronger effect = lower value 0.966 | S. cerevisiae deletion strains, locus YLR258W, strain gsy2, stronger effect = lower value 0.965 | S. cerevisiae deletion strains, locus YLR262C, strain YPT6 (second series), stronger effect = lower value 1.02 | S. cerevisiae deletion strains, locus YLR262C, strain YPT6, stronger effect = lower value 1.1 | S. cerevisiae deletion strains, locus YLR268W, strain sec22, stronger effect = lower value 1.02 | S. cerevisiae deletion strains, locus YLR320W, strain mms22, stronger effect = lower value 0.999 | S. cerevisiae deletion strains, locus YLR330W, strain CHS5, stronger effect = lower value 1.01 | S. cerevisiae deletion strains, locus YLR342W, strain FKS1 (second series), stronger effect = lower value 1.02 | S. cerevisiae deletion strains, locus YLR342W, strain FKS1, stronger effect = lower value 0.993 | S. cerevisiae deletion strains, locus YLR357W, strain rsc2, stronger effect = lower value 0.997 | S. cerevisiae deletion strains, locus YLR370C, strain arc18, stronger effect = lower value 0.974 | S. cerevisiae deletion strains, locus YLR371W, strain rom2, stronger effect = lower value 1.01 | S. cerevisiae deletion strains, locus YLR384C, strain iki3, stronger effect = lower value 0.983 | S. cerevisiae deletion strains, locus YLR418C, strain cdc73, stronger effect = lower value 1.01 | S. cerevisiae deletion strains, locus YML016C, strain PPZ1, stronger effect = lower value 1 | S. cerevisiae deletion strains, locus YML032C, strain rad52, stronger effect = lower value 1.01 | S. cerevisiae deletion strains, locus YML120C, strain ndi1, stronger effect = lower value 0.978 | S. cerevisiae deletion strains, locus YML124C, strain tub3, stronger effect = lower value 1 | S. cerevisiae deletion strains, locus YMR058W, strain fet3, stronger effect = lower value 0.996 | S. cerevisiae deletion strains, locus YMR078C, strain ctf18, stronger effect = lower value 1.01 | S. cerevisiae deletion strains, locus YMR125W, strain sto1, stronger effect = lower value 1.01 | S. cerevisiae deletion strains, locus YMR129W, stronger effect = lower value 0.99 | S. cerevisiae deletion strains, locus YMR205C, strain PFK2, stronger effect = lower value 1.01 | S. cerevisiae deletion strains, locus YMR223W, strain ubp8, stronger effect = lower value 1.01 | S. cerevisiae deletion strains, locus YMR231W, strain pep5, stronger effect = lower value 0.995 | S. cerevisiae deletion strains, locus YMR307W, strain GAS1, stronger effect = lower value 1.08 | S. cerevisiae deletion strains, locus YNL067W, strain RPL9B, stronger effect = lower value 1.02 | S. cerevisiae deletion strains, locus YNL071W, strain lat1, stronger effect = lower value 0.993 | S. cerevisiae deletion strains, locus YNL153C, strain GIM3, stronger effect = lower value 0.998 | S. cerevisiae deletion strains, locus YNL183C, strain NPR1, stronger effect = lower value 0.971 | S. cerevisiae deletion strains, locus YNL209W, strain ssb2, stronger effect = lower value 0.987 | S. cerevisiae deletion strains, locus YNL233W, strain BNI4, stronger effect = lower value 1.01 | S. cerevisiae deletion strains, locus YNL248C, strain rpa49, stronger effect = lower value 1.06 | S. cerevisiae deletion strains, locus YNL250W, strain rad50, stronger effect = lower value 1 | S. cerevisiae deletion strains, locus YNL271C, strain bni1, stronger effect = lower value 1.02 | S. cerevisiae deletion strains, locus YNL298W, strain CLA4, stronger effect = lower value 1.02 | S. cerevisiae deletion strains, locus YNL307C, strain MCK1, stronger effect = lower value 1.02 | S. cerevisiae deletion strains, locus YNL322C, strain KRE1 (second series), stronger effect = lower value 0.987 | S. cerevisiae deletion strains, locus YNL322C, strain KRE1, stronger effect = lower value 1.01 | S. cerevisiae deletion strains, locus YNR049C, strain mso1, stronger effect = lower value 0.997 | S. cerevisiae deletion strains, locus YNR052C, strain pop2, stronger effect = lower value 1.02 | S. cerevisiae deletion strains, locus YOL006C, strain TOP1, stronger effect = lower value 0.958 | S. cerevisiae deletion strains, locus YOL012C, strain htz1 0.814 | S. cerevisiae deletion strains, locus YOL147C, strain pex11, stronger effect = lower value 1 | S. cerevisiae deletion strains, locus YOR001W, strain rrp6, stronger effect = lower value 0.992 | S. cerevisiae deletion strains, locus YOR061W, strain CKA2, stronger effect = lower value 1 | S. cerevisiae deletion strains, locus YOR069W, strain VPS5, stronger effect = lower value 1 | S. cerevisiae deletion strains, locus YOR070C, strain gyp1, stronger effect = lower value 0.989 | S. cerevisiae deletion strains, locus YOR080W, strain dia2, stronger effect = lower value 0.984 | S. cerevisiae deletion strains, locus YOR083W, strain WHI5, stronger effect = lower value 1.03 | S. cerevisiae deletion strains, locus YOR106W, strain vam3, stronger effect = lower value 1.01 | S. cerevisiae deletion strains, locus YOR136W, strain idh2, stronger effect = lower value 1.01 | S. cerevisiae deletion strains, locus YOR144C, strain elg1, stronger effect = lower value 1 | S. cerevisiae deletion strains, locus YOR184W, strain ser1, stronger effect = lower value 1.02 | S. cerevisiae deletion strains, locus YOR231W, strain MKK1, stronger effect = lower value 1.07 | S. cerevisiae deletion strains, locus YOR265W, strain rbl2, stronger effect = lower value 0.989 | S. cerevisiae deletion strains, locus YOR270C, strain vph1, stronger effect = lower value 0.955 | S. cerevisiae deletion strains, locus YOR290C, strain snf2, stronger effect = lower value 1 | S. cerevisiae deletion strains, locus YOR316C, strain cot1, stronger effect = lower value 1.02 | S. cerevisiae deletion strains, locus YPL051W, strain arl3, stronger effect = lower value 1.06 | S. cerevisiae deletion strains, locus YPL055C, strain LGE1, stronger effect = lower value 1.02 | S. cerevisiae deletion strains, locus YPL078C, strain atp4, stronger effect = lower value 1.03 | S. cerevisiae deletion strains, locus YPL106C, strain sse1, stronger effect = lower value 0.966 | S. cerevisiae deletion strains, locus YPL240C, strain hsp82, stronger effect = lower value 0.984 | S. cerevisiae deletion strains, locus YPL241C, strain CIN2, stronger effect = lower value 1 | S. cerevisiae deletion strains, locus YPL256C, strain CLN2, stronger effect = lower value 1.04 | S. cerevisiae deletion strains, locus YPR119W, strain clb2, stronger effect = lower value 1.01 | S. cerevisiae deletion strains, locus YPR141C, strain kar3, stronger effect = lower value 1.01 | S. cerevisiae deletion strains, locus YPR163C, strain tif3, stronger effect = lower value 1.02 | S. cerevisiae deletion strains, locus YPR167C, strain met16, stronger effect = lower value 1.02 | S. cerevisiae deletion strains, strain wtn01, stronger effect = lower value 1.01 | S. cerevisiae strains, strain wild type, stronger effect = lower value 1.01
